# Records with an inconclusive call do not appear. Activity calls are given as the source filed them.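 How the source made its calls, unless noted: active means binding below the plate cutoff, the plate median minus 3 SD, with a reading above zero; inconclusive means below the plate cutoff but reading exactly zero; inactive means the rest.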
# What was measured:
# [1] = rapamycin-like changes in RPL19A-GFP expression – cell-based, S. cerevisiae, multiplex flow cytometry, primary screen (AID 1862; in the data active means percent of DMSO control GFP below about 86%;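 further: lower values mimic rapamycin by blocking the RPL19A rise seen in DMSO cells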); details: S. cerevisiae RPL19A-GFP strain, flow cytometry fluorescence, 3 h; at 10 µM; stronger effect = lower value
# [2] = TOR pathway GLN3 branch reporter MEP2-GFP changes – S. cerevisiae, multiplex flow cytometry, primary screen (AID 1867;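 active means GFP response, as percent of the DMSO control, above the screen-wide mean plus 3 SD, about 139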;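 further: median GFP channel fluorescence of barcode-gated MEP2-GFP cells measured by flow cytometry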); details: S. cerevisiae MEP2-GFP strain, 3 h, at 10 µM, stronger effect = higher value, 100% means same as DMSO wells
# [3] = TOR pathway RTG branch CIT2 reporter changes – S. cerevisiae, GFP fusion, multiplex flow cytometry, primary screen (AID 1870;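 active means percent response above a set limit, the screen-wide mean plus 3 SD, cut at about 130% in these data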;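 further: barcoded CIT2-GFP strain pooled with four other GFP strains with rapamycin as positive control; median GFP fluorescence per well over plate mean of DMSO wells so 100% = DMSO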); details: S. cerevisiae CIT2-GFP expression, 3 h, at 10 µM, stronger effect = higher value
# [4] = TOR pathway LAP4-GFP level changes – S. cerevisiae, multiplex flow cytometry, primary screen (AID 1873;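 active means GFP signal, as percent of the solvent control, above the screen mean plus 3 SD, about 149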); details: S. cerevisiae LAP4-GFP expression, 3 h, at 10 µM, stronger effect = higher value
# [5] = yeast AGP1-GFP level changes, GLN3 branch – cell-based, multiplex flow cytometry, S. cerevisiae, primary screen (AID 1887;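 active means GFP signal above the screen-wide mean plus 3 SD, that is over about 124.5% of the solvent control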;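 further: AGP1-GFP fusion strain of S. cerevisiae within a five-strain barcoded multiplex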); details: 3 h, at 10 µM, stronger effect = higher value
# [6] = hit retest on RPL19A-GFP reporter strain – cell-based, S. cerevisiae, flow cytometry, cherry picks, mother/daughter gates, confirmation (AID 2270;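 active means GFP response below 50% of the DMSO control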); details: 3 h, at 10 µM, stronger effect = lower value, 100 = same GFP as DMSO wells
# [7] = yeast TOR pathway reporter LAP4-GFP change – cell-based, cherry picks, flow cytometry, mother/daughter gates, confirmation (AID 2271;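 active means GFP response above 150% of the DMSO control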;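 further: ratio of sample to DMSO plate mean so 100% equals DMSO level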); details: S. cerevisiae LAP4-GFP strain, 3 h, at 10 µM, stronger effect = higher value, 100 means same as DMSO control
# [8] = TOR pathway reporter MEP2-GFP, retest of hits – S. cerevisiae, flow cytometry GFP, cherry picks, confirmation (AID 2272;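 active means GFP response above 150% of the DMSO control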;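 further: ratio of well signal to plate DMSO mean so 100% equals DMSO level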); details: S. cerevisiae MEP2-GFP strain, 3 h, at 10 µM, stronger effect = higher value
# [9] = TOR pathway CIT2 reporter hit retest – S. cerevisiae, GFP fusion, cherry picks, mother/daughter gates, confirmation (AID 2274;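 active means GFP response above 150% of the DMSO level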); details: S. cerevisiae CIT2-GFP strain, flow cytometry, 3 h, at 10 µM, stronger effect = higher value
# [10] = reduced mouse 2C T cell binding to pMHC/ICAM-1 vesicles – MLPCN validation set, flow cytometry, LFA-1/ICAM-1 modulator project, pilot screen (AID 2523;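 active means response below a set limit, under 55% cells CD8-positive and vesicle-bound, and CD8 cells' 90th-percentile brightness under 279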;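 on vesicle binding response: mean PE anti-B7-1 fluorescence of CD8+ cells relative to row control; 100% = QL9-loaded vesicles with DMSO vehicle in the same plate row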); details: 2C mouse CD8+ T cells, at 7 µM, stronger effect = lower value; double positive events: measured here: CD8+/vesicle+ event percentage
# [11] = target: Integrin beta-1 (Homo sapiens) + Integrin alpha-4 (Homo sapiens) (UniProt P13612+P05556); test: alpha4beta1 integrin LIBS antibody binding reduction – U937 cells, HUTS-21 mAb, flow cytometry, validation set, VLA-4 allosteric modulator project, pilot screen (AID 2674;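 active means inhibition above 50%, about 3 SD of the validation set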;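 further: antibody binding induced by the VLA-4 ligand LDV present at three times its Kd; 0% = LDV ligand with antibody and no compound and 100% = antibody without LDV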); details: HUTS-21 LIBS mAb binding, at 6.7 µM, stronger effect = higher value, binding induced by LDV ligand
# Sequence of Integrin beta-1 (Homo sapiens) + Integrin alpha-4 (Homo sapiens) (P05556 whole entry, looked up): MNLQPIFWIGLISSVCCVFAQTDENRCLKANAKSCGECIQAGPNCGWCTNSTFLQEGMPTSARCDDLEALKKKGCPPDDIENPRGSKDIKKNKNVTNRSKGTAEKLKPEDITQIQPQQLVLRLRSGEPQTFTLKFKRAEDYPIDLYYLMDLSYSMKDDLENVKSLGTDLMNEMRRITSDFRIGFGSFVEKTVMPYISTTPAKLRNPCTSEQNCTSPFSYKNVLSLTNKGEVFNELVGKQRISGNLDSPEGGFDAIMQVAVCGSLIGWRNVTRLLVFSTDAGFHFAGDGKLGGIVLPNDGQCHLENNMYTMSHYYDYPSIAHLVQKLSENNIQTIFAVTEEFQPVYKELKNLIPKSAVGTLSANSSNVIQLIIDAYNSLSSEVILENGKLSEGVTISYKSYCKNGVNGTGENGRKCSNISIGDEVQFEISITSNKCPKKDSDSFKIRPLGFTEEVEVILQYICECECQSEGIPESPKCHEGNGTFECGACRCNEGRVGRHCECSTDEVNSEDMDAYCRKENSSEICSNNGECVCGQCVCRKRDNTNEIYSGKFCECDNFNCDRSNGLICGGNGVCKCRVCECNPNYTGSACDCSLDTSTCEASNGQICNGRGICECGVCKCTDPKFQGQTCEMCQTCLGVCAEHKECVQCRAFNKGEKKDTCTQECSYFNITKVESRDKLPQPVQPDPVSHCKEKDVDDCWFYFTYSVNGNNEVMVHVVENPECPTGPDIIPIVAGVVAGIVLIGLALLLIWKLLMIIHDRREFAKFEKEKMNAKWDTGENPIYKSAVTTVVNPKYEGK
# Sequence of Integrin beta-1 (Homo sapiens) + Integrin alpha-4 (Homo sapiens) (P13612 whole entry, looked up): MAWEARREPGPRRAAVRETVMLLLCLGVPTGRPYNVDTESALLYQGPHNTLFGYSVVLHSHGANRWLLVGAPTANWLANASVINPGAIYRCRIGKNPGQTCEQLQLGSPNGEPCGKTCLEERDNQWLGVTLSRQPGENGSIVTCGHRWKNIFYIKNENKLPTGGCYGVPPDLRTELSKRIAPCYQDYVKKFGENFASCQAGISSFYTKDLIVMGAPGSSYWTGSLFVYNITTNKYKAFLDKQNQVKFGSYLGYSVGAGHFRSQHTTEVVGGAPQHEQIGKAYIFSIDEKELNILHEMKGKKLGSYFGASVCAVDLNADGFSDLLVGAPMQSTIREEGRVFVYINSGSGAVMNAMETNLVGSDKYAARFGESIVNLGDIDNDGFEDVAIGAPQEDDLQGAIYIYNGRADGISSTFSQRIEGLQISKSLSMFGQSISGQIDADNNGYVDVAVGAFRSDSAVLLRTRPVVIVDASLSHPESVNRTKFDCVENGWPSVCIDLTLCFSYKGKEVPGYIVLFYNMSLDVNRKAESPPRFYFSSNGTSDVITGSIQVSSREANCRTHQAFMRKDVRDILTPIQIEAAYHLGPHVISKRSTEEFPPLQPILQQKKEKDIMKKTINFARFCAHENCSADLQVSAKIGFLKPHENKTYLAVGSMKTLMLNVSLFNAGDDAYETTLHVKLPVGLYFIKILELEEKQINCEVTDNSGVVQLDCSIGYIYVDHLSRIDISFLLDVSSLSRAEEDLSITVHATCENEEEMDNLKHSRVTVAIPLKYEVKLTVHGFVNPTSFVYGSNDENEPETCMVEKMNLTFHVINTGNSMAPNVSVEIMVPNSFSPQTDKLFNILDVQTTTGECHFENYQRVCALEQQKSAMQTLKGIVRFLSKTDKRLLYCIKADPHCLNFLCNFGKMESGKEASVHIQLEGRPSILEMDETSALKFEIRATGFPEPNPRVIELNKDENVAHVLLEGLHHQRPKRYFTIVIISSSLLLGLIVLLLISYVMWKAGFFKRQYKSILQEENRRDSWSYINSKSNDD
# [12] = calorie-restriction mimetic ROS inhibitors, yeast – validation compound set, pilot screen (AID 2706;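 active means superoxide response below 65% of plate, a cut near 3 SD across the whole screen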;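 further: yeast exposed to compound for one week at 30 degrees C before staining; 100% = mean of all compound wells on the same plate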); details: S. cerevisiae aging, superoxide DHE fluorescence; at 10 µM; stronger effect = lower value
# [13] = target: Beta-adrenergic receptor kinase 1 (Homo sapiens) (UniProt P25098); test: GRK2 binders displacing RNA aptamer, biochemical, validation, human GRK2, bead flow cytometry (AID 488806;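 active means aptamer binding inhibition above 30%, about 3 SD of noise from non-fluorescent compounds; inactive means inhibition at or below 30%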); details: bead-bound GRK2, FAM-aptamer displacement, at 10 µM, stronger effect = higher value
# Sequence of Beta-adrenergic receptor kinase 1 (Homo sapiens) (P25098 whole entry, looked up): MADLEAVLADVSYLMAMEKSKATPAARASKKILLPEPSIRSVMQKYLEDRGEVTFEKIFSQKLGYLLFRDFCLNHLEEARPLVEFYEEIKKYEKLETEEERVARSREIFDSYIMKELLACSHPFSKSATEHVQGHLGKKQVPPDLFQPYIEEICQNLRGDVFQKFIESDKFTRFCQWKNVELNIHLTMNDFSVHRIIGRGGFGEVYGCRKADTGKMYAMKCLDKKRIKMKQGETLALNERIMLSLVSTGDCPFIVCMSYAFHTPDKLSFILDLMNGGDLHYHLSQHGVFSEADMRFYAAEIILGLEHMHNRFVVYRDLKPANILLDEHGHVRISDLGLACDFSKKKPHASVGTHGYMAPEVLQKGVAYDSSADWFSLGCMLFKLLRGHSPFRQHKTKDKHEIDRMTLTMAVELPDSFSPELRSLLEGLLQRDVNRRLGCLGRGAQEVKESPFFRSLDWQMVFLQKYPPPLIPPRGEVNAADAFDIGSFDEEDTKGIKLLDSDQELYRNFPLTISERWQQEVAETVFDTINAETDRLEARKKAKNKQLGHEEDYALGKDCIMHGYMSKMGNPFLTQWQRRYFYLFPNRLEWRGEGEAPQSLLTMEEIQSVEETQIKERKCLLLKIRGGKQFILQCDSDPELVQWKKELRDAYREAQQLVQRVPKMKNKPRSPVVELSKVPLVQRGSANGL
# [14] = target: Beta-2 adrenergic receptor (Homo sapiens) (UniProt P07550); test: agonist-induced loss of surface beta2AR – cell-based, FAP fluorogen, flow cytometry, validation set, pilot screen (AID 504459;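 active means percent response above 42, roughly 3 SD of non-fluorescent test compounds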;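 further: agonist-driven loss of surface beta2AR via internalization measured by FAP dye flow cytometry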); details: Am2.2-beta2AR cells, at 10 µM, stronger effect = higher value
# Sequence of Beta-2 adrenergic receptor (Homo sapiens) (P07550 whole entry, looked up): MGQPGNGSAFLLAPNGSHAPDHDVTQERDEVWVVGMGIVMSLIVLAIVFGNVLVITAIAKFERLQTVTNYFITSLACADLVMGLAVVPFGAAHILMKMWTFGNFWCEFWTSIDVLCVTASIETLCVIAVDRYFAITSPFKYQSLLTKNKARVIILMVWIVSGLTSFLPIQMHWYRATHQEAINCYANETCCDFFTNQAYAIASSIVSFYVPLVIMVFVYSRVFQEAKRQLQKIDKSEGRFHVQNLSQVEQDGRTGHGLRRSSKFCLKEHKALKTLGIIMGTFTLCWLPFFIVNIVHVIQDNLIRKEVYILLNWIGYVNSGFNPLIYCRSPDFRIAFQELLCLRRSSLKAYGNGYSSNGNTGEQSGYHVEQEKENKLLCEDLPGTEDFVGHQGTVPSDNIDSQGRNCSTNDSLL
# [15] = target: AP-2 complex subunit beta (Homo sapiens) (UniProt P63010); test: beta-arrestin/AP2 interaction blockers – biochemical, validation set, GST-AP2 beads, flow cytometry, pilot screen (AID 504541;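 active means inhibition above 54%, about 3 SD of non-fluorescent compounds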;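 further: AP2 carries R879A mutation and is captured from E. coli lysate; bead-bound FITC arrestin peptide fluorescence measuring arrestin peptide binding to AP2; 0% = DMSO wells and 100% = excess unlabeled arrestin peptide control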); details: FITC arrestin peptide, at 10 µM, stronger effect = higher value, AP2 beta2 appendage fragment, R879A mutant
# Sequence of AP-2 complex subunit beta (Homo sapiens) (P63010 whole entry, looked up, the tested form may be a part, one chain of several): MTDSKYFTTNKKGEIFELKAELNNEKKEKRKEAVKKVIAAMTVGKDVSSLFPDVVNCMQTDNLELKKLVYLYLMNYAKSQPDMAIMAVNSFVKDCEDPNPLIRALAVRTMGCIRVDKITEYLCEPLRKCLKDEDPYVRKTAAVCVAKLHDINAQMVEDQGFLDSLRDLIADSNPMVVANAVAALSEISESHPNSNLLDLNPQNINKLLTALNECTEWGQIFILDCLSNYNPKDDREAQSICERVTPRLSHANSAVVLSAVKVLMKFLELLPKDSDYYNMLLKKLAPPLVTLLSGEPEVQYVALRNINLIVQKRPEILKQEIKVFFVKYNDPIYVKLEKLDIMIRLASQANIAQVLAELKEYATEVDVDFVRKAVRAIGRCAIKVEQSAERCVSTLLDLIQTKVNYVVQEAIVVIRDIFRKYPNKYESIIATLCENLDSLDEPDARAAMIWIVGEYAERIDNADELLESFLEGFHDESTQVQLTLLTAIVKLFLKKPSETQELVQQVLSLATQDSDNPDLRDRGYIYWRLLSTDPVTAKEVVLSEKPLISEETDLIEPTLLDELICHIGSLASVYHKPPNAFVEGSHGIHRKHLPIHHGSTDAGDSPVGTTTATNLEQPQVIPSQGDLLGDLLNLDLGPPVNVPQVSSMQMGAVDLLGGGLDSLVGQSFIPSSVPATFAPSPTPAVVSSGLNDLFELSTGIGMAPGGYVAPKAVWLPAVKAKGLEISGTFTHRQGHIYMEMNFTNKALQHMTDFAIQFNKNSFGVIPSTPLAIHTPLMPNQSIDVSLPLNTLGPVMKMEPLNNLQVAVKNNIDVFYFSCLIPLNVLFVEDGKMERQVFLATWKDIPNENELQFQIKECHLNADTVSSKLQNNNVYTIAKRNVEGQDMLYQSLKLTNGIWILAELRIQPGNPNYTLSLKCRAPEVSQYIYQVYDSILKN
# [16] = cytosolic pH regulators acting via V-ATPase – S. cerevisiae, pHLuorin, HTS validation (AID 504600; in the data active means response above about 15%;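 further: plate controls were DMSO for no effect and reference compound for full effect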); details: V-ATPase proton transport, at 10 µM, stronger effect = higher value
# [17] = tested on: anti-desmoglein-3 scFv antibody binding to human DSG3; test: blockers of pathogenic pemphigus antibody–desmoglein-3 binding – biochemical, validation compound set, bead-based, flow cytometry, pilot screen (AID 588368); details: Protein G beads, DSG3-Fc, scFv-GFP binding, at 10 µM, stronger effect = lower value;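 further: signal is the median channel fluorescence of bead-bound GFP antibody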
# [18] = Nile Red efflux blockade in pump-expressing yeast – validation compound set, multiplex, phenotypic, pilot screen (AID 588506;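 active means efflux inhibition above 0.42, the validation set average plus 4 SD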;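 further: Nile Red retained in cells so higher fluorescence means more efflux inhibition; 0 = negative control wells and 1 = enniatin B 25 µM full block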); details: S. cerevisiae pump-expressing triplex, Nile Red efflux flow cytometry; at 10 µM; stronger effect = higher value; the pumps come from Candida albicans
# [19] = target: ATP-binding cassette sub-family B member 6 (Homo sapiens) (UniProt Q9NP58); test: blockers of ABCB6-driven porphyrin uptake – K562-ABCB6 cells, flow cytometry, validation set, pilot screen (AID 588550;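 active means inhibition above the screen-wide mean plus 3 SD, about 51%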;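 further: 0% = DMSO wells and 100% = benzethonium chloride 70 µM positive control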); details: K562-ABCB6 porphyrin accumulation, 1 h, at 10 µM, stronger effect = higher value
# Sequence of ATP-binding cassette sub-family B member 6 (Homo sapiens) (Q9NP58 whole entry, looked up): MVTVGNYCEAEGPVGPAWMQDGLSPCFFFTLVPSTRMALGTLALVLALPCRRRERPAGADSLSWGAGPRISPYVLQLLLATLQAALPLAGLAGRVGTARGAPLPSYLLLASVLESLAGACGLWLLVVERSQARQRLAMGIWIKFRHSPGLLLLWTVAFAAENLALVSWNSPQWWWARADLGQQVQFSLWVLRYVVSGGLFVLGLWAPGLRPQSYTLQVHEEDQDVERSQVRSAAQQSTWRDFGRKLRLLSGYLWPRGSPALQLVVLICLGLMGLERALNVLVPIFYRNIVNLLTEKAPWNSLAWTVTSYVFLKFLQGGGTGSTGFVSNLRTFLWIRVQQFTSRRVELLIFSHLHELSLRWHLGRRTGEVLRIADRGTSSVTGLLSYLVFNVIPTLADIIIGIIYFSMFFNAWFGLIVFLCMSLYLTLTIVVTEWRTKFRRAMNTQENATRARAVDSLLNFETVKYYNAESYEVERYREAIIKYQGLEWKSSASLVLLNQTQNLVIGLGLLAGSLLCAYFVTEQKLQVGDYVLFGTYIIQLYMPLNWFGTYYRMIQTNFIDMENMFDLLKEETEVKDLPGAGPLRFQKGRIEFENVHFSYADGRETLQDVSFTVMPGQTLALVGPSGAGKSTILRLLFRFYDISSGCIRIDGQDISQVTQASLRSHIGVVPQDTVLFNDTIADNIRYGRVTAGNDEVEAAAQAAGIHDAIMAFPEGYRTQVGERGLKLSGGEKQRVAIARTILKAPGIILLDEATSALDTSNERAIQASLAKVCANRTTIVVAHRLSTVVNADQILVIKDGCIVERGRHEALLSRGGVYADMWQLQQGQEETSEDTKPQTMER
# [20] = AML differentiation inducers, ER-HoxA9 marrow cells – cell-based, GFP/MAC1 double positive, flow cytometry, validation set, primary screen (AID 588685;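 active means differentiation response of at least 50%, scaled between solvent and reference control, from cells with both markers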;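 further: compound exposure lasts four days before antibody staining and flow analysis; 0% = DMSO wells and 100% = 5 µM fulvestrant positive control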); details: stronger effect = higher value, normalized: vehicle 0, fulvestrant 100
# [21] = measured here: daughter cell gate
# [22] = measured here: mother cell gate
# [23] = measured here: daughter cell gate response
# [24] = measured here: mother cell gate response
smiles,measurement,setting,value
c1cnc2c(c1)ccc1cccnc12,percent of DMSO control GFP,[1],98.9% (inactive)
same,GFP response vs DMSO,[2],107% (inactive)
same,percent response of DMSO control,[3],96.4% (inactive)
same,GFP response vs DMSO,[4],174% (active)
same,"GFP response, % of DMSO",[5],117% (inactive)
same,GFP response vs DMSO,[6],101% (inactive)
same,GFP response vs DMSO,[6]; [21],100%
same,GFP response vs DMSO,[6]; [22],100%
same,GFP response relative to DMSO,[7],116% (inactive)
same,GFP response relative to DMSO,[7]; [23],116%
same,GFP response relative to DMSO,[7]; [24],117%
same,GFP response vs DMSO,[8],112% (inactive)
same,"GFP response, % of DMSO",[9],111% (inactive)
same,"GFP response, % of DMSO",[9]; [21],117%
same,"GFP response, % of DMSO",[9]; [22],107%
same,double positive events,[10],59.5%
same,vesicle binding response,[10],192% (inactive)
same,inhibition,[11],19.3% (inactive)
same,superoxide response (% of plate),[12],77.1% (inactive)
same,aptamer binding inhibition,[13],8% (inactive)
same,response,[14],-45.4% (inactive)
same,inhibition,[15],10.3% (inactive)
same,response,[16],9.34% (inactive)
same,binding (% of control),[17],105% (inactive)
same,efflux inhibition (fraction of control),[18],-0.13 (inactive)
same,inhibition,[19],4% (inactive)
same,differentiation response,[20],-0.06% (inactive)
COc1ccc(C2=CC(=O)C=CC2=O)cc1,percent of DMSO control GFP,[1],84.7% (active)
same,GFP response vs DMSO,[2],105% (inactive)
same,percent response of DMSO control,[3],68.5% (inactive)
same,GFP response vs DMSO,[4],144% (inactive)
same,"GFP response, % of DMSO",[5],91.9% (inactive)
same,GFP response vs DMSO,[6],109% (inactive)
same,GFP response vs DMSO,[6]; [21],114%
same,GFP response vs DMSO,[6]; [22],104%
same,GFP response relative to DMSO,[7],119% (inactive)
same,GFP response relative to DMSO,[7]; [23],120%
same,GFP response relative to DMSO,[7]; [24],122%
same,GFP response vs DMSO,[8],117% (inactive)
same,"GFP response, % of DMSO",[9],108% (inactive)
same,"GFP response, % of DMSO",[9]; [21],111%
same,"GFP response, % of DMSO",[9]; [22],103%
same,double positive events,[10],64.5%
same,vesicle binding response,[10],146% (inactive)
same,inhibition,[11],4.84% (inactive)
same,superoxide response (% of plate),[12],80.4% (inactive)
same,aptamer binding inhibition,[13],1% (inactive)
same,response,[14],64.2% (active)
same,inhibition,[15],64.5% (active)
same,response,[16],62.2% (active)
same,binding (% of control),[17],88.8% (inactive)
same,efflux inhibition (fraction of control),[18],-0.04 (inactive)
same,inhibition,[19],-2% (inactive)
same,differentiation response,[20],-0.06% (inactive)
O=C(O)CCNC(=O)c1ccccc1,percent of DMSO control GFP,[1],90% (inactive)
same,GFP response vs DMSO,[2],151% (active)
same,percent response of DMSO control,[3],101% (inactive)
same,GFP response vs DMSO,[4],82% (inactive)
same,"GFP response, % of DMSO",[5],91% (inactive)
same,GFP response vs DMSO,[6],98.7% (inactive)
same,GFP response vs DMSO,[6]; [21],97.5%
same,GFP response vs DMSO,[6]; [22],98.1%
same,GFP response relative to DMSO,[7],103% (inactive)
same,GFP response relative to DMSO,[7]; [23],102%
same,GFP response relative to DMSO,[7]; [24],103%
same,GFP response vs DMSO,[8],102% (inactive)
same,"GFP response, % of DMSO",[9],97.8% (inactive)
same,"GFP response, % of DMSO",[9]; [21],98.3%
same,"GFP response, % of DMSO",[9]; [22],98%
same,double positive events,[10],65.7%
same,vesicle binding response,[10],186% (inactive)
same,inhibition,[11],-4.21% (inactive)
same,superoxide response (% of plate),[12],94.8% (inactive)
same,aptamer binding inhibition,[13],3% (inactive)
same,response,[14],3.62% (inactive)
same,inhibition,[15],47.5% (inactive)
same,response,[16],-1.09% (inactive)
same,binding (% of control),[17],98.7% (inactive)
same,efflux inhibition (fraction of control),[18],0.52 (active)
same,inhibition,[19],112% (active)
same,differentiation response,[20],26.2% (inactive)

# Source: PubChem BioAssay
